Screening results deposited in PubChem BioAssay by SRMLSC.
Sampled rows, rich in hits. Any-hit rate of the full collection: about 6.8%.
Autofluor 339: intrinsic fluorescence of library compounds, ex339/em460 – biochemical, MLSMR library, data from DPM-DC assay, artefact control, profiling panel | compound autofluorescence, ex339/em460 nm, NADH buffer; active compounds read high; 1 = no-compound wells, NADH background | fluorescence fold increase at 10 µM | hit rate 5.5% among 65,000;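 active means at 10 µM, mean starting fluorescence two-fold or more over control wells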;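 further: signal is the first read of a kinetic run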
Spn MK inh: S. pneumoniae MK inhibitors, primary screen, biochemical, PK/LDH-coupled NADH absorbance. mevalonate kinase [Streptococcus pneumoniae D39]. purified MK, PK/LDH-coupled NADH absorbance 340 nm. inhibition, % at 10 µM. hit rate 0.48% among 65,000;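 active means ranked among the strongest by inhibition in the single 10 µM screen, a fixed top-ranked set picked for dose follow-up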
Abs 340nm: compound light absorbance at 340 nm, profiling panel, artefact control, biochemical, MLSMR library, data from PS, PMK, MK assays; AID 708, 2007; fold change at 10 µM; 65,000 tested, under 10 active; compound absorbance at 340 nm, fold over control;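 active means at 10 µM dose, initial 340 nm absorbance at least 2 fold that of control wells; inactive means change under 2 fold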;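 further: initial absorbance extrapolated from kinetic A340 decline of NADH oxidation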
DPM-DC inhibit: S. pneumoniae DPM-DC inhibitors, primary screen, biochemical, PK/LDH-coupled NADH fluorescence. diphosphomevalonate decarboxylase (Streptococcus pneumoniae D39). purified DPM-DC. calls only at 10 µM. hit rate 0.49% among 65,000;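 active means the 320 compounds with the highest percent inhibition in the single-dose primary screen, excluding strongly autofluorescent ones, cut at about 32% in these data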;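 further: kinetic rate of NADH fluorescence loss reporting ADP formed by the decarboxylase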
NADH enzymes: inhibitors of PK/LDH coupling enzymes, profiling panel, artefact control, biochemical, MLSMR library | coupled PK/LDH NADH assays, four targets | IC50, µM (top dose mostly 10 µM), without a hit: at the highest dose inhibition | hit rate 0.02% among 65,000;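 active means single-dose screening hits from any of four coupled enzyme assays that gave an IC50 when retested across doses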;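 further: the DPM-DC format reads NADH fluorescence rather than 340 nm absorbance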
PMK inhibit: S. pneumoniae PMK inhibitors, primary screen, biochemical, mevalonate pathway, pilot trial included | AID 539, 2006 | inhibition, % at 10 µM | phosphomevalonate kinase (Streptococcus pneumoniae D39) | purified PMK, PK/LDH-coupled NADH absorbance 340 nm | hit rate 0.49% among 65,000;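 active means top-ranked compounds by inhibition in the single 10 µM screen, taking a fixed number of the strongest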;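 further: 0% = full reaction with DMSO carrier and 100% = background rate without enzyme reaction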
* hit, by the source's call; i = inactive; · = no result given.

SMILES	Autofluor 339	Spn MK inh	Abs 340nm	DPM-DC inhibit	NADH enzymes	PMK inhibit
CN(C)CC#CCOCCOCCC#N	1.1	7	1	i	5%	8
O=C1c2ccccc2C2(c3ccc(Cl)cc3)NCCN12 (stereo not drawn)	1.1	6	1	i	7%	15
Cc1cccn2c(=O)c3cc(C(=O)N4CCC5(CC4)OCCO5)n(C)c3nc12	5*	8	1.1	·	10%	12
CNP(=S)(NC)OCCOc1ccc(OC)cc1	1.1	8	1	i	3%	1
CCCn1nc2ccccc2c1P(=O)(N1CCOCC1)N1CCOCC1	1.1	2	0.98	i	5%	14
CC1=CC(=O)C2=C(C)CC(O)C3C(C)C(=O)OC3C12 (stereo not drawn)	1.1	8	0.99	i	3%	2
Cc1cc(OCC(=O)NC2CCS(=O)(=O)C2)c2c3c(c(=O)oc2c1)CCC3 (stereo not drawn)	2.2*	3	1.1	·	2%	0
CC(=O)[C@@]1(O)CC[C@H]2[C@@H]3CC=C4C[C@@H](O)CC[C@]4(C)[C@H]3CC[C@@]21C	1	1	0.97	i	2%	5
CCCCCn1c(N)c(C(=O)NCCN2CCOCC2)c2nc3ccccc3nc21	2.1*	4	1.1	·	6%	7
O=C(c1cc2c(s1)-c1ccccc1OC2)N1CCC2(CC1)OCCO2	5.1*	0	1.1	·	3%	6
c1ccc2c(CN3CCCCCCC3)c[nH]c2c1	1.1	48*	1.1	i	20%	12
CCCCn1c(N)c(C(=O)OCC2CCCO2)c2nc3ccccc3nc21 (stereo not drawn)	3.9*	0	1.1	·	7%	13
Cn1cc(C(=O)N2CCC3(CC2)OCCO3)c2c3ccccc3n(C)c2c1=O	3.4*	1	1.1	i	11%	9
CCOC(=O)/C(CCCN(CC)CC)=N\O	1	2	1	i	4%	10
CCCNC(=O)c1c(N)n(CC2CCCO2)c2nc3ccccc3nc12 (stereo not drawn)	3.9*	3	1	·	3%	3
COc1ccc(CN2CCN(C(=O)Cc3ccccc3)CC2)c(OC)c1	1	52*	1	i	7%	0
CC(C)Cn1cc(C(=O)N2CCC3(CC2)OCCO3)c2c3ccccc3n(C)c2c1=O	4.3*	8	1	·	11%	14
O=c1c2ccccc2nc(N2CCCC2)n1-c1ccc(Cl)cc1	3.3*	1	1	i	4%	0
Cn1c(C(=O)N2CCC3(CC2)OCCO3)cc2c(=O)n(C)c3ccccc3c21	1.1	0	1	i	2%	14
CC(C)OCCCNC(=O)c1c(N)n(CC2CCCO2)c2nc3ccccc3nc12 (stereo not drawn)	3*	0	1	·	1%	0
c1ccc2c(CN3CCN(C4CCCCC4)CC3)c[nH]c2c1	1.2	9	1	i	3%	0
CC(C)CCn1c(N)c(C(=O)OCC2CCCO2)c2nc3ccccc3nc21 (stereo not drawn)	4*	2	1.1	·	2%	1
CCCCn1c(=O)c(C(=O)Nc2nc3ccccc3[nH]2)c(O)c2ccccc21	1.7	14	1.1	i	10%	9
CC12CN3CC(C)(CN(C1)C31CCSCC1)C2=O	1.1	5	0.99	i	7%	16
Cn1c2ccccc2c2c(C(=O)N3CCC4(CC3)OCCO4)cn(C3CCCCC3)c(=O)c21	2.1*	1	1.1	·	10%	19
SMILES	Autofluor 339	Spn MK inh	Abs 340nm	DPM-DC inhibit	NADH enzymes	PMK inhibit
Cn1c(=O)cc(OCC(=O)N2CCN(Cc3ccc4c(c3)OCO4)CC2)c2ccccc21	1.1	3	1	i	3%	7
CCSc1cc(C2C(C#N)=C(N)Oc3n[nH]c(C)c32)c(C)o1 (stereo not drawn)	1.1	6	1	i	2%	0
OCC12COC3c4ccccc4C(OC1)N32 (stereo not drawn)	1	5	1	i	2%	0
COCCOC(=O)C1=C(N)Oc2c(c(=O)oc3ccccc23)[C@@]12C(=O)Nc1ccccc12	1	8	1	i	3%	0
COc1cc(C2SCC(=O)Nc3c2c(=O)[nH]n3C2CCCCCC2)cc(OC)c1OC (stereo not drawn)	1.1	7	1	i	2%	0
CCCCCCOC(=O)c1ccccc1N	2.1*	4	1.1	·	4%	4
CCCCCCn1c(N)c(C(=O)NCCN2CCOCC2)c2nc3ccccc3nc21	3.9*	12	0.99	·	8%	4
Cc1cc(OCc2nn[nH]n2)c2c3c(c(=O)oc2c1)CCC3	3.9*	5	1.1	·	9%	13
CCCCP(=O)(O)c1ccccc1	1.1	5	1	i	4%	7
CC(N)Cc1c[nH]c2cc3c(cc12)OCCO3 (stereo not drawn)	1.7	3	1	i	2%	3
